GLP1R ag: GLP-1 receptor (human) agonism; HEK293 GLP-1R CRE-luciferase, luminescence, 4-6 h; cells express a hypersensitive GLP-1R form; Potency, µM (titrated, usually from 45.6 µM), hits mostly activators; 380,000 compounds, 0.007% hits
RORgamma inh: inhibitors of mouse ROR gamma transcriptional activity | P51450 | Drosophila S2 Gal4-RORgamma UAS-luciferase reporter, 20 h | Potency, µM (titrated, usually from 53.6 µM), most hits filed as inhibitors | 310,000 compounds, 5.4% hits; further: nearly all actives have a fitted effect of over 60% in size
Target sequence (P51450 whole entry, looked up, the tested form may be a part): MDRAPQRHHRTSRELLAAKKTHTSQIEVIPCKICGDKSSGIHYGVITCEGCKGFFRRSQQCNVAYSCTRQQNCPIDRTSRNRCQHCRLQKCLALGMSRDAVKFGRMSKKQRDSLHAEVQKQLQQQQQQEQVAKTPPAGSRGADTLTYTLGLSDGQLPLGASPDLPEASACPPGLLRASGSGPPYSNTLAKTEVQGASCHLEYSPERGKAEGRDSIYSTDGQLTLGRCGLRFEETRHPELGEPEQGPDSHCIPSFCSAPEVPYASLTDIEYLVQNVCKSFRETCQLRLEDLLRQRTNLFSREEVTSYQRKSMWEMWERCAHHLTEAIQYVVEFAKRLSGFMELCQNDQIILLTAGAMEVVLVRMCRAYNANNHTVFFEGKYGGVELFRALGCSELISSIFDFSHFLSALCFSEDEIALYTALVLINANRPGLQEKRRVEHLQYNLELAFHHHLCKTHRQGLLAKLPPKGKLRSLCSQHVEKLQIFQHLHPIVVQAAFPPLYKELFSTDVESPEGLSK
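Read-out: Photinus luciferase luminescence; inhibitors lower reporter signal. Insect Schneider cells with Gal4-ROR gamma fusion under metallothionein promoter, UAS reporter; 700 uM final copper sulfate induction, 20 hr, ambient temperature.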
GLP1R cytotox: cytotoxic in the GLP-1 receptor inverse agonist counter-screen; HEK293 cAMP-luciferase reporter cells, luminescence, 24 h; Potency, µM (top dose mostly 38.3 µM), hits mostly inhibitors; 410,000 compounds, 0.13% hits; AID 624418;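 further: loss of luciferase light is scored as toxicity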
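A 23 nL compound transfer followed 12 hours of cell culture at 37 deg C; exposure then lasted 24 hr. Luciferase assay detection reagent was dispensed and plates read for luminescence after a 12 min room-temperature wait.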
GLP-1R inv ag: acts as inverse agonist at human GLP-1 receptor | HEK293 GLP-1R CRE-luciferase, luminescence, 24 h; GLP-1R form is constitutively active | Potency, µM (highest dose often 38.3 µM), usual class: inhibitors | 410,000 compounds, 1.6% hits; further: nearly all actives have a fitted effect of over 55% in size
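GLP-1R inverse agonism mode: basal reporter luminescence in engineered HEK293 cells measured after one day of compound exposure at 37 deg C, with a 12 min room-temperature detection step.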
Gal4-VP16 FLuc: counter-screen for ROR gamma inhibitors: Gal4-VP16 reporter; Potency, µM (series often up to 53.6 µM), actives largely listed as inhibitors; 310,000 compounds, 3.5% hits; Drosophila S2 Gal4-VP16 UAS-luciferase, luminescence, 20 h;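 further: Gal4-VP16 expression switched on by copper sulfate through the metallothionein promoter; nearly all actives have a fitted effect of over 50% in size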
Hits are given with their value; – = inactive; ? = inconclusive; · = no result shown; [ ] = another dose, or the depositor's remark. In the library only some 5.9% were active in any assay of this set; here they are far more common. The call rests on the fitted dose curve; in most records, active means well fitted curve in the direction sought with a large enough effect; inconclusive means small, poorly fitted or top-dose-only effect, or another doubt; inactive means no such curve, though single readings can be large; an effect the other way counts as inactive or inconclusive.

SMILES	GLP1R ag	RORgamma inh	GLP1R cytotox	GLP-1R inv ag	Gal4-VP16 FLuc
CCOc1ccc(Br)cc1C(=O)N/N=C/c1ccccn1	–	11µM	–	–	–
Cc1ccc(NC(=O)c2cc(C)n(-c3ccccc3)c2C)cc1	–	4.47µM	–	–	6.31µM
CC(C)Cn1c(N)c(C(=O)COC(=O)c2ccc3c(c2)OCCO3)c(=O)n(C)c1=O	–	–	–	–	–
CCOc1ccc(NC(=O)CSC2=Nc3ccccc3C3=NC(CCC(=O)NCc4cccs4)C(=O)N23)cc1 (configuration not stated)	·	·	–	–	·
Cc1cc(C)cc(NC(=O)C2CCCN(c3nnc(-n4c(C)ccc4C)s3)C2)c1 (configuration not stated)	·	·	–	?	·
CO[C@H]1COC(=O)C/C=C\[C@H](C)[C@@H](OC)COC(=O)[C@@H](C)NC(=O)C/C=C\[C@@H]1C	·	–[10 µM]	·	·	–[10 µM]
CCOc1ccccc1CNC(=O)c1cccn1-c1nnc(N2CCCC2)s1	·	·	–	–	·
Cc1cnc(CNc2cc(-c3ccoc3)ncn2)cn1	·	–	·	·	–
CC(=O)NC(c1ccc(C)cc1)c1cc(Cl)c2cccnc2c1O (configuration not stated)	–	1.1µM	–	?	0.63µM
CN(C)CCCN(C(=O)CCc1ccccc1)c1nc2c(F)cccc2s1	–	–	–	–	–
S=c1[nH]nc(-c2ccccc2)c2ccccc12	–	7.1µM	–	–	11µM
COc1ccc(-c2cn3c(n2)CCC3)cc1	–	?	–	–	–
COc1cccc(NS(=O)(=O)c2ccc(Br)s2)c1	–	3.5µM	–	–	4.5µM
Cc1cc(C(F)(F)F)nn1Cc1ccc(C(=O)NCc2ccco2)o1	–	10µM	–	–	?
Cc1ccc(C)c(NC(=O)c2ccc3c(c2)CCCN3S(C)(=O)=O)c1	·	·	–	–	·
CO[C@H]1COC(=O)[C@@H](CCSC)NC(=O)C/C=C\[C@@H](C)[C@H](OC)COC(=O)[C@@H](OCc2ccccc2)/C=C\[C@@H]1C	·	–[10 µM]	·	·	–[10 µM]
COc1ccccc1CNC(=O)C(NS(=O)(=O)c1cccs1)C(C)C (configuration not stated)	–	·	–	–	·
CC(C)=CCC/C(C)=C/CO/N=C1/C[C@@H](O)[C@@H](O)[C@@H]2[C@@H]3C(=O)N(Cc4ccc5c(c4)OCO5)C(=O)[C@H]3CC[C@@H]12	·	–[10 µM]	·	·	–[10 µM]
Cc1ccc(C(=O)N/N=C/c2cn(Cc3ccccc3)c3ccccc23)cn1	–	?	?	?	?
COc1ccc(C2(C(=O)NCCCN3CCOCC3)CCOCC2)cc1	–	3.5µM	–	–	–
C/C(CC(=O)N1CCN(C=O)CC1)=N\NC(=O)c1cc2ccccc2cc1O	–	–	–	?	–
CCOC(=O)c1sc2ncn(CC(=O)Nc3ccc(F)cc3F)c(=O)c2c1C	–	·	–	–	·
Cc1ccc(CNC(=O)NCc2ccccc2)cc1	–	–	–	–	–
O=C(Nc1nc2ccccc2[nH]1)c1ccc(F)cc1	–	2.82µM	–	?	5.62µM
CCOC(=O)c1c(NC(=S)Nc2ccccc2)sc2c1CC(C)(C)SC2	–	2.82µM	–	–	3.98µM
SMILES	GLP1R ag	RORgamma inh	GLP1R cytotox	GLP-1R inv ag	Gal4-VP16 FLuc
O=C(NC(=S)NC1CCCCC1)c1ccccc1[N+](=O)[O-]	–	5µM	?	?	5.6µM
Cc1ccc(Cl)cc1NC(=O)c1sc(-n2nc(C)c(Cc3ccc4c(c3)OCO4)c2C)nc1C	·	·	–	–	·
COc1ccc(/C=N/NS(=O)(=O)c2ccccc2)cc1OC(=O)c1ccc(C)cc1	–	–	–	–	–
CCOC(=O)CCCCN(Cc1ccccc1F)S(=O)(=O)c1ccc(F)c(C(=O)Nc2cc(Cl)cc(Cl)c2)c1	·	·	–	?	·
COCCn1c(=O)c(-c2ccc(OC)cc2)nc2cnc(Nc3cccc(OC)c3)nc21	·	–	·	·	–
O=C(c1ccco1)N1CCC2(CCCN(c3ccccn3)C2)CC1	·	–	·	·	–
CCCCCC(=O)NNC(=S)NC(=O)c1ccc([N+](=O)[O-])cc1	–	2.8µM	–	–	6.3µM
O=C(Oc1ccc(OC(=O)C2CCC2)cc1)C1CCC1	–	11µM	–	–	22µM
CCOC(=O)C1CCCN(C(=O)c2cc(-c3ccc(F)cc3)nc3ccccc23)C1 (configuration not stated)	–	–	–	7.9µM	–
C=CCOc1ccccc1C(=O)/C=C1/C(=O)Nc2ccccc21	–	5.62µM	?	?	12.6µM
CCn1c(NC(=O)c2cccc(Cn3cc(Cl)cn3)c2)nc2ccccc21	–	2.8µM	–	–	2µM
CCOC(=O)/C(=N\Nc1ccc(Cl)cc1)Sc1nnc(-c2ccc(OC)cc2)n1C	–	4.5µM	–	–	6.3µM
Cc1ccc(NC(=O)c2csc(-c3ccccc3)c2C)cc1	–	2µM	–	–	2µM
COC(=O)c1ccc(NC(=O)CCc2c(C)nn(-c3ccc(N4CCOCC4)nn3)c2C)cc1	·	·	–	–	·
O=C(C(Cc1ccccc1)n1cccc1)N1CCN(c2cccc(Cl)c2)CC1 (configuration not stated)	–	–	–	11.2µM	–
NS(=O)(=O)c1ccc(N=Nc2ccc(O)c3ncccc23)cc1	–	–	?	–	?
CCCCCCC(C)n1[nH]c(=O)c2c(C)cc(C)nc21 (configuration not stated)	–	?	–	10µM	–
O=C(O)C1NCCN(C(=O)c2ccc3c(ccc4ccccc43)c2)C1C(=O)O (configuration not stated)	·	–	·	·	–
O=C(NCc1cc(C(F)(F)F)cc(C(F)(F)F)c1)C1CC(c2ccccc2[N+](=O)[O-])=NO1 (configuration not stated)	–	?	–	10µM	–
COc1cc(/C=N/n2cnnc2)ccc1OC(=O)c1ccncc1	–	?	–	–	?
Cc1nnn(-c2nonc2N)c1C(=O)N/N=C/c1ccccc1O	–	1.3µM	–	–	2.8µM
CC1=C/C(=N\NC(=S)NCc2ccccc2)CC1	–	0.56µM	?	?	3.2µM
O=c1[nH]c2cc([N+](=O)[O-])cc([N+](=O)[O-])c2[nH]c1=O	·	–	·	·	–
O=C1CN(C(=O)c2ccc(S(=O)(=O)N3CCCC3)cc2)C(c2ccc(F)cc2)c2cc(F)ccc2N1 (configuration not stated)	·	·	–	–	·
